Reference: PubChem BioAssay AID1851 (National Center for Advancing Translational Sciences (NCATS), 2009)
Hit rate of the full screen: of about 16,000 compounds, about 2,600 (16%) were called active. Another 20% or so got no clear call; they are omitted. Calls come from the whole dose curve; as a rule, active = well fitted curve in the direction sought with a large enough effect; inconclusive = small, poorly fitted or top-dose-only effect, or effect the other way; inactive = no such curve, though single readings can be large or run the other way. The list is a sample of the results.

molecular target: Cytochrome P450 2D6 (Homo sapiens) (UniProt P10635); test: Cytochrome panel assay with activity outcomes; details: recombinant CYP, pro-luciferin dealkylation, luminescence, p450-cyp2d6; series mostly up to 57.1 µM
% is set by controls: 0 for no effect and ±100 for the full control effect.

Chain of Cytochrome P450 2D6 (Homo sapiens) (P10635 whole entry, looked up): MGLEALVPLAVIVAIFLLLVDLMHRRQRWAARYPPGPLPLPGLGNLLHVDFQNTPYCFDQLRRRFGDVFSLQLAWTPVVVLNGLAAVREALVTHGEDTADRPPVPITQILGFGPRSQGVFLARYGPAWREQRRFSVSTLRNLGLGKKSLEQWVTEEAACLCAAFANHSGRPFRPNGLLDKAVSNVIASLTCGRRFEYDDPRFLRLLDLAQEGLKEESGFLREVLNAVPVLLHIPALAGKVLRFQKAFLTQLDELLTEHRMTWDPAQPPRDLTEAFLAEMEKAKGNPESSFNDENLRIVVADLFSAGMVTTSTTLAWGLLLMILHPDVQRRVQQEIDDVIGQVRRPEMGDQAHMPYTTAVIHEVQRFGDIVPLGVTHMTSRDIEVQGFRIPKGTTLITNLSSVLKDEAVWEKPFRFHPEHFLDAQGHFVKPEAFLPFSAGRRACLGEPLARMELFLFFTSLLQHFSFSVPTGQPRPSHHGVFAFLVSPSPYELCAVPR

Row | SMILES | activity, negative = inhibition | AC50
1 | COc1ccc2[nH]cc(CCNc3nc(-c4ccccc4OC)nc4ccccc34)c2c1 | – | 12.6 µM (active)
2 | CCOC(=O)c1cc(NC(=O)c2ccc(OC)cc2)c(=O)oc1-c1ccccc1 | – | inactive
3 | CCCC(=O)Nc1nc(C(=O)OCC)cs1 | – | inactive
4 | CCOc1c2ccc(C(=O)NCCCCc3ccccc3)cc2nn1CC | – | 0.794 µM (active)
5 | Cn1c(=O)c2[nH]c(CCCCC(=O)O)nc2n(C)c1=O | -13.7% [at 11.4 µM] (inactive) | –
6 | Cc1noc(COc2ccc(OCc3nc(C)no3)cc2)n1 | – | inactive
7 | COc1ccc(/C=C\C(=O)Nc2ccccc2C(=O)O)cc1OC | – | inactive
8 | CC(NC(=O)OCc1ccccc1)C(=O)NCC1CCCO1 (stereo not given) | – | inactive
9 | CCCCN1C(=O)C(NC(=O)c2cccnc2)(C(F)(F)F)C2=C1CC(C)(C)CC2=O (stereo not given) | – | inactive
10 | COc1ccc(C[C@H](N)C(=O)N[C@@H]2[C@H](O)[C@H](n3cnc4c(N(C)C)ncnc43)O[C@@H]2CO)cc1 | – | inactive
11 | CCc1c(C)c2c(C)[nH]nc2oc1=O | – | inactive
12 | Cc1c(C)n(C(=O)CN2CCC(C)CC2)c2ccccc12 | – | 3.16 µM (active)
13 | O=C(CCCN1CCC(O)(c2ccc(Br)cc2)CC1)c1ccc(F)cc1 | – | 3.98 µM (active)
14 | Nc1nc2n[nH]nc2c(=O)[nH]1 | – | inactive
15 | COc1ccc(C(F)(F)F)cc1N/C=C\c1nnnn1-c1ccccc1 | – | inactive
16 | CN(C)c1ccc(-c2ccc3ncnc(N4CCNCC4)c3c2)cc1 | – | 12.6 µM (active)
17 | COC(=O)C/C=C\[C@@H](C)[C@@H](/C=N\O[C@@H](C)CN1CCCc2nc(C)c(C)cc21)NS(=O)(=O)c1ccc(C)cc1 | – | 3.16 µM (active)
18 | COc1ccc(/C=C/C(=O)Nc2ccccc2C(=O)N2CCCC2)cc1 | – | inactive
19 | O=C(Nc1cc(C(F)(F)F)ccc1N1CCCCC1)c1ccc(Br)o1 | – | inactive
20 | CCOc1cccc(C2C(C(=O)c3ccc(C)o3)=C(O)C(=O)N2Cc2ccncc2)c1 (stereo not given) | – | inactive
21 | COc1ccc(-n2c(=O)[nH]cc(C(=O)Nc3ccc4c(c3)OCCO4)c2=O)cc1 | – | inactive
22 | OCC1CCCN(Cc2ccc(-c3ccccc3)cc2)C1 (stereo not given) | – | 0.1 µM (active)
23 | COC(=O)N1CCC[C@@]2(CCN(C(=O)Nc3cccc(C#N)c3)C2)C1 | – | inactive
24 | O=C(NCc1ccco1)c1cc(C(=O)C2CC2)c[nH]1 | – | inactive

Row | SMILES | activity, negative = inhibition | AC50
25 | NCCOB(c1ccccc1)c1ccccc1 | – | inactive
26 | CCOC(=O)C1=C(C)C(c2ccccc2OC)NC(=S)N1 (stereo not given) | – | inactive
27 | CC1=C(CC(=O)O)c2cc(F)ccc2/C1=C\c1ccc(S(C)=O)cc1 (stereo not given) | – | inactive
28 | CCOC(=O)c1sc(NC(=O)CCCCCN2C(=O)c3cccc4cccc(c34)C2=O)nc1C | – | inactive
29 | O=C(OCC1CC(c2ccccc2)=NO1)c1ccc(Cl)cc1 (stereo not given) | – | inactive
30 | Cc1nc2nc(-c3ccc(Cl)cc3)nn2c(C)c1Cl | – | inactive
31 | CN1C(=O)NC(c2ccc(O)cc2)C(C(=O)c2cccs2)C1(O)C(F)(F)F (stereo not given) | – | inactive
32 | CCOC(=O)c1ccc(S(=O)(=O)N2CCN(C)CC2)cc1 | – | inactive
33 | C=CCNC(=O)c1ccccc1Cl | – | inactive
34 | N#Cc1cc2nc(O)c(O)nc2cc1[N+](=O)[O-] | – | inactive
35 | COc1ccc(N2CCN(Cc3nc4c(c(=O)[nH]c(=O)n4C)n3CCCc3ccccc3)CC2)cc1 | – | inactive
36 | CCN1CCN(C(=S)c2ccc(Br)cc2)CC1 | – | 1 µM (active)
37 | OCCSCc1cc(Cl)cc(Cl)c1O | -5.19% [at 11.4 µM] (inactive) | –
38 | O=C1C2C3C=CC([C@@H]2C(=O)N1C1CCCCC1)[C@H]1C(=O)N(C2CCCCC2)C(=O)C31 (stereo not given in full) | – | inactive
39 | COC(=O)[C@@]1(Cc2ccc(F)cc2)[C@H]2c3cc(C(=O)N4CCCC4)n(Cc4ccc(Cl)c(C(F)(F)F)c4)c3C[C@H]2CN1C(=O)c1ccccc1 | – | inactive
40 | COCCn1c(=O)c(-c2ccc(OC)cc2)nc2cnc(Nc3cccc(OC)c3)nc21 | – | inactive
41 | COCCNc1nc(-c2ccc(C(=O)N(C)C)cc2)nc2ccccc12 | – | inactive
42 | Cc1ccccc1-c1ccc2ncnc(N3CCN(C)CC3)c2c1 | – | inactive
43 | COc1ccc(-c2nnn(CC(=O)N(CC(=O)NCCC(C)C)Cc3cccs3)n2)cc1OC | – | 11.2 µM (active)
44 | CCOC(=O)c1cnn(-c2nc(-c3ccc(F)cc3)cs2)c1C(F)(F)F | – | inactive
45 | COc1ccc(-c2csc(-n3ncc(-c4cccs4)c3N)n2)cc1 | – | inactive
46 | CCOC(=O)c1cc2c(=O)n3ccccc3nc2n(CCCOC)c1=NC(C)=O | – | inactive
47 | Nc1c(-c2ccccc2)cnn1-c1cccc([N+](=O)[O-])c1 | – | inactive
48 | CC(C)(C)C(=O)[C@H]1[C@H](c2ccccc2)[C@@]2(N=C(c3ccccc3)OC2=O)C2c3ccccc3C=NN21 (stereo not given in full) | – | inactive

Row | SMILES | activity, negative = inhibition | AC50
49 | COC(=O)[C@H](C)NC(=O)[C@@H](C)CO | -0.424% [at 11.4 µM] (inactive) | –
50 | O=c1ccc2cc(O)c(O)cc2o1 | -4.53% [at 25.6 µM] (inactive) | –
51 | O=C(O)C1CCC(=O)N(C2CC2)C1c1ccccc1 (stereo not given) | – | inactive
52 | CCOC(=O)c1sc(=S)n(-c2cccc(C(F)(F)F)c2)c1SC | – | inactive
53 | CCCCCC(=O)Nc1cc2[nH]c(=O)cc(COC)c2cc1C | – | inactive
54 | CCCCOc1ccc(-c2nnn(CC(=O)c3c[nH]c4ccccc34)n2)cc1 | – | inactive
55 | CCc1cc2c(=O)n(-c3ccccc3)c(=S)[nH]c2s1 | – | inactive
56 | Cc1ccc(C(=O)N/N=C/c2cc(C)n(-c3ccc(Br)cc3)c2C)cc1[N+](=O)[O-] | – | inactive
57 | CCc1nnc2sc(-c3ccc(NC(=O)c4ccco4)cc3)nn12 | – | inactive
58 | Cc1ccc(C)c(S(=O)(=O)NC(C)C(=O)Nc2ccc(-c3nc4ccccc4s3)cc2)c1 (stereo not given) | – | inactive
59 | FC(F)(F)c1ccccc1-c1ccc2ncnc(NCc3cccs3)c2c1 | – | 10 µM (active)
60 | O=[N+]([O-])c1ccc(N2CCCC2)cc1N1CCCC1 | – | inactive
61 | O=C(c1ccncc1)N1CCC[C@@]2(CCN(c3ccccc3)C2)C1 | – | inactive
62 | Cc1c(NC(=O)/C=C/C(=O)O)cccc1[N+](=O)[O-] | – | inactive
63 | O=C(c1ccccc1)c1ccc2n1CC[C@H]2C(=O)O | – | inactive
64 | COc1cc(OC)c(C#N)c(S(=O)(=O)Cc2ccccc2)c1 | – | inactive
65 | CCCC[C@]1(C2CCCC2)Cc2cc(OCC(=O)O)c(Cl)c(Cl)c2C1=O | – | inactive
66 | Cc1ccc(NC(=S)NC(=O)c2c(-c3ccccc3Cl)noc2C)cc1 | – | inactive
67 | CCCC[C@@H]1C[C@H]1C(NC(=O)c1cccs1)c1ccc(C(F)(F)F)cc1 (stereo not given in full) | – | inactive
68 | O=C1/C(=C/c2cccnc2)SC(=S)N1Cc1ccco1 | -20.9% [at 11.4 µM] (inactive) | –
69 | CO[C@@H]1COC(=O)C/C=C\[C@@H](C)COC(=O)[C@H](COCc2ccccc2)NC(=O)C/C=C\[C@H]1C | 10.2% [at 11.4 µM] (inactive) | –
70 | O=c1[nH]c2cc(Cl)ccc2c(O)c1-c1ccc(Oc2ccccc2)cc1 | – | inactive
71 | CC(C)On1c(SC(C)C)nc2ccccc2c1=O | – | inactive
72 | CCOc1ccc(CNC(=O)C2CC(=O)N(C3CCCC3)C2)cc1OC (stereo not given) | – | inactive

Row | SMILES | activity, negative = inhibition | AC50
73 | COc1ccc(COC(=O)N/N=C2/C[C@@H](O)[C@@H](O)[C@@H]3[C@@H]4C(=O)N(C(C)(C)C)C(=O)[C@H]4CC[C@@H]23)cc1 | 12.5% [at 11.4 µM] (inactive) | –
74 | CCC(CC)C(=O)Nc1ccc(C)c(O)c1 | – | 17.8 µM (active)
75 | CNc1nc(-c2ccc(N(C)C)cc2)nc2ccccc12 | – | 12.6 µM (active)
76 | O=c1cc(CF)[nH]c(=S)[nH]1 | 11.9% [at 11.4 µM] (inactive) | –
77 | COc1cccc(-c2cc(NCc3cccs3)ncn2)c1 | – | 12.6 µM (active)
78 | Cc1c(Cl)cccc1NC(=O)CCC(=O)NNC(=O)c1ccco1 | – | inactive
79 | c1ccc(CCSc2nccn2-c2ccccc2)cc1 | – | 1.41 µM (active)
80 | Cc1cc(C)nc(NN2C(=O)/C(=C/c3ccccc3)SC2=S)n1 | – | inactive
81 | CO[C@H]1[C@H](O[C@H]2O[C@@H](C)[C@@H](O[C@@H]3C[C@](C)(O)[C@H](OC(=O)CC(C)C)[C@H](C)O3)[C@@H](N(C)C)[C@@H]2O)[C@@H](CC=O)C[C@@H](C)[C@@H](O)/C=C\C=C/C[C@@H](C)OC(=O)C[C@H]1OC(C)=O | – | inactive
82 | CC(C)C(NS(=O)(=O)c1cccc2nsnc12)C(=O)N1CCc2ccccc2C1 (stereo not given) | – | inactive
83 | Cn1c(CN2CCOCC2)nnc1SCc1ccccc1 | – | inactive
84 | Cc1cc(C)c(S(=O)(=O)N2CCN(c3ccc([N+](=O)[O-])c(NCC4CCCO4)c3)CC2)c(C)c1 (stereo not given) | – | inactive
85 | O=C(O)c1[nH]c2c([N+](=O)[O-])cc([N+](=O)[O-])cc2c1C(=O)O | 11.1% [at 11.4 µM] (inactive) | –
86 | O=C1/C(=C\c2ccc(Br)o2)SC(=Nc2ccccc2)N1c1ccccc1 | – | inactive
87 | COc1ccc(CNc2ncnc3ccc(-c4cccc(C#N)c4)cc23)c(OC)c1 | – | inactive
88 | COc1ccc(NC(=O)N2CC3(CCN(S(C)(=O)=O)CC3)C2)cc1 | – | inactive
89 | Cc1nn(C(C)C(=O)Nc2ccc(Cl)cn2)c(C)c1[N+](=O)[O-] (stereo not given) | – | inactive
90 | COCCn1c(=O)c(-c2ccccc2)nc2cnc(Oc3cccc(Cl)c3)nc21 | – | inactive
91 | O=C(NCc1ccc(Cl)cc1)c1ccc(Cl)cc1[N+](=O)[O-] | – | inactive
92 | Cc1cc(C)c(C(N)=O)c(NC(=O)Nc2ccccc2)n1 | – | inactive
93 | CCN(CC)S(=O)(=O)c1ccc(C(=O)NC2=C(C(=O)OC)SCC2)cc1 | – | inactive
94 | O=c1c(-c2cc(F)cc(F)c2)nc2cnc(Oc3ccccc3)nc2n1C1CC1 | – | inactive
95 | COc1ccc(OCCSc2ncn[nH]2)cc1 | – | inactive
